Compounds with a hit are over-represented: about 6.2% of the library has one in this group of screens.
HCMV inh = human cytomegalovirus inhibition; AID 1259415; HFF cells, HCMV-luciferase reporter, 72 h; stronger effect = lower value; 410,000 tested, 4.5% active; activity change, negative = inhibition, % at 57.5 µM; in the data active = activity change below about -60%; inconclusive = no clear call, values can overlap the other calls; inactive = above about -39%
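Human foreskin fibroblasts infected with luciferase-reporter HCMV at MOI 1 PFU/cell, compounds at two doses. Luciferase measured 72 h post infection; normalized to buffer-only basal and Salinomycin (10uM) controls.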
FMDV antiviral = foot and mouth disease virus antiviral activity. FMDV antiviral cell-based qHTS. Potency, µM (titrated, usually from 57.9 µM), most hits filed as inhibitors. 410,000 tested, 1.2% active; calls by dose curve; tested in HEK293T cells; note: read-out not given here; nearly all actives have a fitted effect of over 45% in size
Lassa entry inh = inhibitors of Lassa virus binding or cell entry; Lassa virus pseudotype entry inhibition, cell reporter; 300,000 tested, 1.2% active; Potency, µM (titrated, usually from 37.9 µM), actives largely listed as inhibitors; calls by dose curve; tested in HEK293 cells; note: nearly all actives have a fitted effect of over 50% in size
Marburg entry inh = blocks Marburg virus binding to or entry into cells; 300,000 tested, 1.8% active; AID 540276; Potency, µM (doses to about 37.8 µM), actives largely listed as inhibitors; Marburg virus pseudotyped entry inhibition, cell reporter; calls by dose curve; tested in HEK293 cells
Of the large screens only hits and unclear results are named; the others gave an inactive call.

C[N+]1=CC2=c3c1c(O)c1c(c3=NCC2)C2(C=C(Br)C(=O)C(Br)=C2)CCN1	HCMV inh -102 (no result: FMDV antiviral, Lassa entry inh, Marburg entry inh)
Nn1c(C2CCC2)nc2ccccc2c1=O	none
CCOC(=O)C1=C[C@@H](CC)N(S(=O)(=O)c2ccc([N+](=O)[O-])cc2)[C@H]1c1ccccc1	FMDV antiviral inconclusive (no result: Lassa entry inh, Marburg entry inh)
CCCc1cc(=O)oc2cc(C)cc(OC(C)C(=O)NCc3ccccn3)c12 (stereo not drawn)	none (no result: Lassa entry inh, Marburg entry inh)
CC(C)(C)c1ccc(CN(Cc2ccco2)Cc2nnnn2C2CCCC2)cc1	Lassa entry inh inconclusive, Marburg entry inh inconclusive
CCc1ccc(C=C2SC(=S)N(CCCC(=O)Nc3ccc(C(=O)O)cc3)C2=O)cc1	HCMV inh inconclusive (no result: Lassa entry inh, Marburg entry inh)
CC(=O)c1cc(-c2ccccc2)n(CCC(=O)Nc2ccc(C)cc2C)c1C	none (no result: Marburg entry inh)
C[C@@H](c1ccccc1)N1C[C@H](COCc2ccccc2)Oc2cc(N3CC[C@@H](N(C)C)C3)ccc2S1(=O)=O	HCMV inh inconclusive (no result: Lassa entry inh, Marburg entry inh)
CC1(C)CC(N=c2cc(-c3ccccc3)oc3ccc(Cl)cc23)CC(C)(C)N1	HCMV inh -98.9, Lassa entry inh inconclusive, Marburg entry inh inconclusive
CC1CC(C)CN(CC(O)COCCOc2ccc(Br)cc2)C1 (stereo not drawn)	Lassa entry inh inconclusive, Marburg entry inh 13µM
O=C(C1CCC(Cn2c(=S)[nH]c3ccccc3c2=O)CC1)N1CCN(c2ccccn2)CC1 (stereo not drawn)	HCMV inh -91, FMDV antiviral 22µM, Lassa entry inh inconclusive
Cc1ccc2nc(COC(=O)CNC(=O)c3ccccc3)cn2c1	none
Cc1cc(-c2ccccc2)cc(C)n1	HCMV inh inconclusive
CCOc1ccc(N2CC(C(=O)NCCc3ccc(OC)c(OC)c3)CC2=O)cc1 (stereo not drawn)	none
CCOC(=O)CCCCCC(=O)Nc1ccc2c(c1)C(=O)N([C@H](C)CO)C[C@H](C)[C@@H](CN(C)S(C)(=O)=O)OCCCC[C@@H](C)O2	none (no result: Lassa entry inh, Marburg entry inh)
CC(Cc1cccc(C(F)(F)F)c1)NCCCc1ccccc1 (stereo not drawn)	FMDV antiviral 20µM (no result: HCMV inh, Lassa entry inh, Marburg entry inh)
Cc1ccc(C)c(NC(=O)CN(C)C(=O)c2cccc(S(=O)(=O)N3CCN(Cc4ccccc4)CC3)c2)c1	HCMV inh inconclusive, FMDV antiviral 14µM, Lassa entry inh inconclusive, Marburg entry inh inconclusive
O=C1CCc2cc(S(=O)(=O)NCCC(=O)N3CCN(c4cccc(Cl)c4)CC3)ccc2N1	HCMV inh inconclusive, FMDV antiviral 16µM, Lassa entry inh inconclusive
O=C(Cc1cccs1)Nc1ccc(C(=O)O)cc1	HCMV inh -77.0, Marburg entry inh inconclusive
Cc1ccc(-n2c(COc3ccccc3)nnc2SCC(=O)O)cc1	none (no result: Lassa entry inh, Marburg entry inh)
CCOC(=O)C1=C[C@@H](C(C)(C)C)N(S(=O)(=O)c2ccc([N+](=O)[O-])cc2)[C@H]1c1ccccc1	HCMV inh -75, FMDV antiviral inconclusive (no result: Lassa entry inh, Marburg entry inh)
COc1ccc(-c2cc(-c3cccs3)c(C#N)c(SCC(=O)NCc3ccccc3)n2)cc1	Lassa entry inh inconclusive, Marburg entry inh inconclusive
CCC1(C)Cc2c(sc3nnn(Cc4ccccc4Cl)c(=O)c23)CO1 (stereo not drawn)	HCMV inh -60, Lassa entry inh inconclusive, Marburg entry inh inconclusive
COc1cc(CC(=O)OCC(=O)Nc2sccc2C(N)=O)cc(OC)c1OC	FMDV antiviral inconclusive, Lassa entry inh inconclusive, Marburg entry inh 11µM
CCC(C)N(C(=O)COC(=O)Cc1n[nH]c(=O)c2ccccc12)C1CCS(=O)(=O)C1 (stereo not drawn)	none
Cc1cc(=O)n2c3ccccc3n(CC(O)CN3CCCCC3)c2c1C#N (stereo not drawn)	HCMV inh -87, Marburg entry inh inconclusive (no result: FMDV antiviral)
O=[N+]([O-])c1ccc(C[n+]2ccccc2)cc1	none (no result: Lassa entry inh, Marburg entry inh)
O/N=C1\CCC2CN(C3CCCCC3)CC2C1 (stereo not drawn)	none
CNC(=O)CCN(Cc1ccco1)S(=O)(=O)c1ccc(OC)c(OC)c1	none
CCOC(=O)N1CCN(S(=O)(=O)c2ccc(C)cc2)C1c1ccc(OC)cc1 (stereo not drawn)	Lassa entry inh 23µM, Marburg entry inh inconclusive
O=C(Nc1ccc(S(=O)(=O)N2CCCCCC2)cc1)c1ccc(Br)o1	HCMV inh inconclusive, Lassa entry inh 9.2µM, Marburg entry inh inconclusive
CCOC(=O)n1c(=O)n(C)c2ccc(Cl)cc21	none
O=C(Nc1ccccc1[N+](=O)[O-])c1cncc(Br)c1	HCMV inh -73.9
CC1CCN(S(=O)(=O)c2ccc3nc(Nc4cccc(F)c4)ccc3c2)CC1	HCMV inh -102 (no result: Marburg entry inh)
Cc1[nH]n2c(=O)cc(C(C)(C)C)nc2c1-c1ccccc1	HCMV inh -62, Lassa entry inh 10µM, Marburg entry inh inconclusive
COc1ccc(/C=C2\SC(=S)N(CCC(=O)N(CCO)c3ccccc3)C2=O)cc1OC	HCMV inh -60 (no result: Lassa entry inh, Marburg entry inh)
O=c1[nH]c2ccccc2n1C1CCN(C(c2nnnn2-c2ccc3c(c2)OCCO3)C2CC2)CC1 (stereo not drawn)	HCMV inh inconclusive (no result: Lassa entry inh, Marburg entry inh)
COc1cccc(Cn2c(=O)n(CC3CCC(C(=O)N4CCOCC4)CC3)c(=O)c3sccc32)c1 (stereo not drawn)	Lassa entry inh inconclusive (no result: Marburg entry inh)
CCn1c(SCc2cccc(F)c2)nc2c(c1=O)SCC2	HCMV inh -60, FMDV antiviral inconclusive
CN(Cc1ccccc1)C(=O)C1CCN(S(=O)(=O)c2ccc3c(c2)oc(=O)n3C)CC1	none
O=C(Nc1nc(-c2ccc(F)c(F)c2)cs1)c1ccc(OCC2CCCO2)cc1 (stereo not drawn)	HCMV inh -69.3, FMDV antiviral 2µM, Marburg entry inh inconclusive
C[C@H](c1ccccc1)N1C[C@H](COCc2ccccc2)Oc2cc(N3CC[C@H](O)C3)ccc2S1(=O)=O	HCMV inh inconclusive (no result: Lassa entry inh, Marburg entry inh)
O=C(CCl)N(CCc1ccccc1)CCc1ccccc1	HCMV inh -99.5, FMDV antiviral 28.2µM, Lassa entry inh inconclusive, Marburg entry inh inconclusive
NC1(C#Cc2ccc3oc(=O)c(-n4cc(-c5ccsc5)nn4)cc3c2)CCCCC1	HCMV inh -72.5 (no result: Lassa entry inh, Marburg entry inh)
CCOC(=O)C1CCN(C(=O)COC(=O)CSc2ccccc2C)CC1	none
CCCNC(=O)OC[C@H]1O[C@H](CCON=C(C)CCN2CCCCc3nc(C)c(C)cc32)C=C[C@H]1Oc1ccc(OC)cc1	none (no result: HCMV inh, FMDV antiviral, Lassa entry inh)
O=C(CNC(=O)c1ccc(-c2ccccc2)cc1)Nc1cccc(CO)c1	Lassa entry inh inconclusive, Marburg entry inh inconclusive
Cc1cc(=O)n2c3ccccc3n(CC(O)CN3CCOCC3)c2c1C#N (stereo not drawn)	none
O=C([O-])c1cc(-c2ccccc2)cc(-c2ccccc2)[n+]1Cc1ccccc1	HCMV inh -79 (no result: FMDV antiviral, Lassa entry inh, Marburg entry inh)
CC1CC(C)CN(C(=O)CCNS(=O)(=O)c2ccc3c(c2)CCC(=O)N3)C1 (stereo not drawn)	none
Cc1ccc(NC(=O)CN2C(=O)NC(Cc3ccccc3)C2=O)cc1 (stereo not drawn)	Marburg entry inh inconclusive
COc1ccccc1-c1cc2nc(-c3ccccc3)cc(N3CCN(C(=O)c4ccco4)CC3)n2n1	HCMV inh -100.3, FMDV antiviral 4.47µM (no result: Lassa entry inh, Marburg entry inh)
O=S(=O)(NC1CCCC1)c1ccc(S(=O)(=O)N2CCCN(Cc3ccccc3)C2)cc1	Lassa entry inh inconclusive, Marburg entry inh 5.8µM
Cc1cccc(NC(=S)NCC(C)CSc2ccc(Cl)cc2)c1 (stereo not drawn)	none (no result: Lassa entry inh, Marburg entry inh)
CCCCn1c2c(cc(C(=O)OC)c1=O)C(=O)CCC2	none (no result: Lassa entry inh, Marburg entry inh)
CCOC(=O)CC1=C(C(=O)OCC)C(c2cccs2)C(C#N)=C(N)O1 (stereo not drawn)	FMDV antiviral inconclusive, Marburg entry inh inconclusive
O=S(=O)(NCCC(c1ccc(F)cc1)c1ccco1)c1ccccc1 (stereo not drawn)	HCMV inh inconclusive, FMDV antiviral 4.47µM

High-throughput results (PubChem)
